# According to PubChem BioAssay (NCATS):
# Inconclusive results are not listed. A call without a number means that no potency is given here. Active and inactive are the calls of the source. The call rests on the fitted dose curve; in most records, active means well fitted curve in the direction sought with a large enough effect; inconclusive means small, poorly fitted or top-dose-only effect, or another doubt; inactive means no such curve, though single readings can be large; an effect the other way counts as inactive or inconclusive.
# Tests used:
# [1] = biological target: Calcium and integrin-binding protein 1 (Homo sapiens) (UniProt Q99828); assay: Primary qHTS for Identification of Calcium Integrin Binding Protein 1 (CIB1) Competitor (AID 1508620);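 further: GST tagged CIB1 binding a fluorescein labelled alphaIIb integrin peptide tracer; top concentration of the series differs between compounds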
# Chain of Calcium and integrin-binding protein 1 (Homo sapiens) (Q99828 whole entry, looked up): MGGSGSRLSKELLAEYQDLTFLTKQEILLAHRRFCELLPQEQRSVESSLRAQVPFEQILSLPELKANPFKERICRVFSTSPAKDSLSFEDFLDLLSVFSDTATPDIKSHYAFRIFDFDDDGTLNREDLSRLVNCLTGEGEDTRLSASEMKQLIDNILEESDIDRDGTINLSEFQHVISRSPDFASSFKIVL
# How it was run: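 Fluorescence polarization competition: CIB1-GST (1 uM final) preincubated with compound 15 min at room temperature, then FITC-labeled alphaIIb peptide (100 nM final) added for another 15 min. Polarization read at Ex 480/Em 540.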
# [2] = Primary qHTS for inhibitors of nuclear receptor binding SET domain protein 2 (NSD2) in an isogenic RCH-ACV NSD2 p.E1099K mutant (9B) (AID 1645876); further: nearly all actives have a fitted effect of over 70% in size; further: potency means the concentration at half of the fitted maximal effect
# [3] = Primary qHTS for inhibitors of nuclear receptor binding SET domain protein 2 (NSD2) in an RCH-ACV wild type WT cells (2C) (AID 1645877); further: nearly all actives have a fitted effect of over 70% in size; further: potency means the concentration at half of the fitted maximal effect
# [4] = biological target: Catechol O-methyltransferase (Homo sapiens) (UniProt P21964); assay: Confirmatory Screen for Target Class Profiling of Small Molecule Inhibitors of Methyltransferases (AID 1745852); conditions: MTase-Glo luminescence, SAH detection, recombinant enzyme; measured here: COMT max response; stronger effect = lower value
# Chain of Catechol O-methyltransferase (Homo sapiens) (P21964 whole entry, looked up): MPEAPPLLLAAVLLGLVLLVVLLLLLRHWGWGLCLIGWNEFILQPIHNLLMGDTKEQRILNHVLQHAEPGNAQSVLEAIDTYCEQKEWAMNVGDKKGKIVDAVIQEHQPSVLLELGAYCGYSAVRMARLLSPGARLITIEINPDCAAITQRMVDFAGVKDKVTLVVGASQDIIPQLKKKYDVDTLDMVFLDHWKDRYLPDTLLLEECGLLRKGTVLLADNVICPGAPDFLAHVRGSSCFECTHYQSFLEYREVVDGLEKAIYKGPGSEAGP
# [5] = biological target: Guanidinoacetate N-methyltransferase (Homo sapiens) (UniProt Q14353); assay: as above; conditions: MTase-Glo luminescence, SAH detection, recombinant enzyme; activity change, negative = inhibition: at 57.3 µM (top of the series) unless noted
# [6] = biological target: Nicotinamide N-methyltransferase (Homo sapiens) (UniProt P40261); assay: as above; conditions: MTase-Glo luminescence, SAH detection, recombinant enzyme; measured here: NNMT max response; stronger effect = lower value
# Chain of Nicotinamide N-methyltransferase (Homo sapiens) (P40261 whole entry, looked up): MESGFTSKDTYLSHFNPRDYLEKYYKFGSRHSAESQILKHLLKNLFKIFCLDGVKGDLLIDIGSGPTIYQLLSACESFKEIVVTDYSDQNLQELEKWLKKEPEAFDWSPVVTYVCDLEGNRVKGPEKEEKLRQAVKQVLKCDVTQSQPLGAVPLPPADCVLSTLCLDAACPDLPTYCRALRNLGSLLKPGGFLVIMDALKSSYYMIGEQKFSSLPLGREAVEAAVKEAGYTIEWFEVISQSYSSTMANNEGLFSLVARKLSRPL
# [7] = biological target: Phenylethanolamine N-methyltransferase (Homo sapiens) (UniProt P11086); assay: as above; conditions: MTase-Glo luminescence, SAH detection, recombinant enzyme; measured here: PNMT max response; stronger effect = lower value
# Chain of Phenylethanolamine N-methyltransferase (Homo sapiens) (P11086 whole entry, looked up): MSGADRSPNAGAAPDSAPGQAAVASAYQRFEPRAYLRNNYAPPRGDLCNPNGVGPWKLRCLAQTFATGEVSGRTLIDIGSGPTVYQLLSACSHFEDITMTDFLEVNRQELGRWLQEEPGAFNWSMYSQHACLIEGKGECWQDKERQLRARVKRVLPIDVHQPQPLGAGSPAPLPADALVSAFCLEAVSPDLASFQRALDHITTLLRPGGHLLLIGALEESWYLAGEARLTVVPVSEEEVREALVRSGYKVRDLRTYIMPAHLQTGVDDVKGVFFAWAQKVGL
# [8] = biological target: Rap guanine nucleotide exchange factor 3 (Homo sapiens) (UniProt O95398); assay: Confirmatory qHTS for agonist of cAMP-regulated guanine nucleotide exchange factor 3 (EPAC1) (AID 1645881);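 further: EPAC1 catalysed release of BODIPY-GDP from Rap1B seen as fluorescence loss; nearly all actives have a fitted effect of over 75% in size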
# Chain of Rap guanine nucleotide exchange factor 3 (Homo sapiens) (O95398 whole entry, looked up): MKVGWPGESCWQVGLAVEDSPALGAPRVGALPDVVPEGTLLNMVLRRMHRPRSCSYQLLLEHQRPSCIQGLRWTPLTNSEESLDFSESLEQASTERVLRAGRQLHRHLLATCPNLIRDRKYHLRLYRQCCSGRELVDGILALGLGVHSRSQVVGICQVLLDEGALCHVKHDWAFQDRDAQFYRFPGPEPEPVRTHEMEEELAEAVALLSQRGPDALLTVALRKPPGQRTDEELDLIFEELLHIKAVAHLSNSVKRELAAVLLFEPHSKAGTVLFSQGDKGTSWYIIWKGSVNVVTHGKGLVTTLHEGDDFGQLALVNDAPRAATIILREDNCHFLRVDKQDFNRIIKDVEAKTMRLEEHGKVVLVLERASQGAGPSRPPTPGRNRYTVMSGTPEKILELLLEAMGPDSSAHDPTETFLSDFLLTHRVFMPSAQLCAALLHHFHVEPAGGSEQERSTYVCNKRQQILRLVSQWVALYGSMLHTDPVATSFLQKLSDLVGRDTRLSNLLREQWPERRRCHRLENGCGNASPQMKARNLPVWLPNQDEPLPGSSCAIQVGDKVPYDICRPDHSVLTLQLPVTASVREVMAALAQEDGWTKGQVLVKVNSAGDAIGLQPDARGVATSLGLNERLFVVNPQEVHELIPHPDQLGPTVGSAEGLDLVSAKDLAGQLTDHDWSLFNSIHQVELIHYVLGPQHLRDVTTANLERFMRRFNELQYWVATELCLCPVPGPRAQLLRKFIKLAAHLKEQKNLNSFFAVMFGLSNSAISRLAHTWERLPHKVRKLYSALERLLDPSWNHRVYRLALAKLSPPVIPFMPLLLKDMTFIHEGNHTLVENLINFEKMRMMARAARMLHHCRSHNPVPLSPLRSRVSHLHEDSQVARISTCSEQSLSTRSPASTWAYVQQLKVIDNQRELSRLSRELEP
# [9] = biological target: Rap guanine nucleotide exchange factor 4 (Homo sapiens) (UniProt Q8WZA2); assay: Confirmatory qHTS for agonist of cAMP-regulated guanine nucleotide exchange factor 4 (EPAC2) (AID 1645884);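 further: nucleotide exchange releases bodipy-GDP from Rap1 and this lowers its fluorescence; nearly all actives have a fitted effect of over 65% in size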
# Chain of Rap guanine nucleotide exchange factor 4 (Homo sapiens) (Q8WZA2 whole entry, looked up): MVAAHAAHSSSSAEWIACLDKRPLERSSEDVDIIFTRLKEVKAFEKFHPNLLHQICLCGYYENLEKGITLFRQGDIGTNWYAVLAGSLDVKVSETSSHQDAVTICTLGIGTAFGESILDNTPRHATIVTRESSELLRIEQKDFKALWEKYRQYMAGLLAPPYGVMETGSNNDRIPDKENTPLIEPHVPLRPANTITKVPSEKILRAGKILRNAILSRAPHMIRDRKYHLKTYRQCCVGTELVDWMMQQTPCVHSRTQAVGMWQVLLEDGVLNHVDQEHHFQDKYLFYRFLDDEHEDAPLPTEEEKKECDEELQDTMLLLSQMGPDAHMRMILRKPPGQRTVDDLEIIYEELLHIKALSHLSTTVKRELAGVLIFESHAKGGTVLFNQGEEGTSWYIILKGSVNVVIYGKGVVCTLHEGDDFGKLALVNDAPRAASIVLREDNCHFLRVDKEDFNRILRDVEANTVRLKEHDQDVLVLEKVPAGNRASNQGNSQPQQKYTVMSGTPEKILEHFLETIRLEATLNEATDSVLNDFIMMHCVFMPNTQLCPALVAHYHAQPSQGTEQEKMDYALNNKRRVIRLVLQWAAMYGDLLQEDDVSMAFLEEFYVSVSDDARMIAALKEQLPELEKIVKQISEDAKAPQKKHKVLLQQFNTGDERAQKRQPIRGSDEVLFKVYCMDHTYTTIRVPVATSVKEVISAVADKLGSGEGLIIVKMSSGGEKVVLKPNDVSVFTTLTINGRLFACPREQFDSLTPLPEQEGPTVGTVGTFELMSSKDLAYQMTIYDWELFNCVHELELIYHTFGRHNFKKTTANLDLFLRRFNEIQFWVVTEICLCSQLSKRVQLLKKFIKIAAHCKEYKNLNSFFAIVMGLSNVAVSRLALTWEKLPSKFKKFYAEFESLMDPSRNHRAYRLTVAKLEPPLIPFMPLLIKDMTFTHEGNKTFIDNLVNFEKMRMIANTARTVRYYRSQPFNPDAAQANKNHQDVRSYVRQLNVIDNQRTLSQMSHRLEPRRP
smiles,measurement,setting,value
CC1(CO)CCCC2(C)C1C(OC(=O)c1ccccc1)CC1C(=O)OCC12O (configuration not stated),Potency,[1],inactive
same,Potency,[2],inactive
same,Potency,[3],inactive
COc1ccc([C@H]2OC[C@H]3[C@@H]2CO[C@@H]3c2ccc(O[C@@H]3O[C@H](CO)C(O)[C@H](O)[C@H]3O)c(OC)c2)cc1OC (some centres not stated),Potency,[1],inactive
same,Potency,[2],inactive
same,Potency,[3],inactive
OC[C@@]1(O)CO[C@@H](OC[C@H]2O[C@@H](OCc3ccccc3)[C@H](O)[C@@H](O)[C@@H]2O)[C@@H]1O,Potency,[1],inactive
same,Potency,[2],inactive
same,Potency,[3],inactive
CC1(C)CC[C@]2(C(=O)O[C@@H]3O[C@H](CO)[C@@H](O)[C@H](O)[C@H]3O)CC[C@]3(C)C(=CCC4[C@@]5(C)C[C@@H](O)[C@H](O)[C@@](C)(CO)C5[C@H](O)C[C@]43C)C2C1 (some centres not stated),Potency,[1],inactive
same,Potency,[2],inactive
same,Potency,[3],inactive
CC1=CC2=C(C)C(=O)[C@](C)(O)[C@H](O)C2=CO1,Potency,[1],inactive
same,Potency,[2],inactive
same,Potency,[3],inactive
COc1cc2c(cc1O)C(c1ccc(O)cc1)C(C)C(C)C2 (configuration not stated),Potency,[1],inactive
same,Potency,[2],25.8 µM (active)
same,Potency,[3],18.3 µM (active)
CC1(C)CCC[C@]2(C)C1CC=C(CO)[C@H]2CC/C(=C/CO)CO (some centres not stated),Potency,[1],inactive
same,Potency,[2],inactive
same,Potency,[3],inactive
COC(=O)C1=COC(O[C@@H]2O[C@H](CO)[C@@H](O)[C@H](O)[C@H]2O)[C@@H]2[C@@](C)(O)[C@@H](OC(=O)/C=C/c3ccccc3)C[C@]12O (some centres not stated),Potency,[1],inactive
same,Potency,[2],inactive
same,Potency,[3],inactive
CC(C)(O)C1CC=C(C(=O)OC[C@H]2O[C@@H](OC(=O)C3=CCC(C(C)(C)O)CC3)[C@H](O)[C@@H](O)[C@@H]2O)CC1 (some centres not stated),Potency,[1],inactive
same,Potency,[2],inactive
same,Potency,[3],inactive
same,activity,[4],-62.1%
same,"activity change, negative = inhibition",[5],-9.84% [at 29.8 µM]
same,activity,[6],-5.04%
same,activity,[7],-5.85%
COc1cc(/C=C/C(=O)OC[C@H]2O[C@@H](OC3OC=C(C(=O)O)C4C(O)CC(C)(O)C34)[C@H](O)[C@@H](O)[C@@H]2O)cc(OC)c1O (some centres not stated),Potency,[1],inactive
same,Potency,[2],inactive
same,Potency,[3],inactive
same,activity,[4],-54.7%
same,"activity change, negative = inhibition",[5],-2.09% [at 19.1 µM]
same,activity,[6],0.931%
same,activity,[7],-3.81%
COc1cc(C2Oc3c(OC)cc(CCCO)cc3C2CO)ccc1O (configuration not stated),Potency,[1],inactive
same,Potency,[2],inactive
same,Potency,[3],inactive
same,activity,[4],-80.9%
same,"activity change, negative = inhibition",[5],-2.79%
same,activity,[6],-9.4%
same,activity,[7],-8.69%
CC1(CO)CC(O)C2(C)CCC3(C)C(=CCC4C5(C=O)CCC(OC6OC(C(=O)O)C(O)C(O)C6OC6OC(C(=O)O)C(O)C(O)C6O)C(C)(C)C5CCC43C)C2C1 (configuration not stated),Potency,[1],inactive
same,"activity change, negative = viability loss",[2],-5.71% [at 9.23 µM] (inactive)
same,"activity change, negative = cell killing",[3],-0.213% [at 9.23 µM] (inactive)
same,activity,[4],-73.8%
same,"activity change, negative = inhibition",[5],0.442% [at 19.1 µM]
same,activity,[6],-0.108%
same,activity,[7],1.8%
CC(C)CC[C@@H](O)[C@](C)(O)[C@H]1CC[C@@]2(O)C3=CC(=O)[C@@H]4C[C@@H](O)[C@@H](O)C[C@]4(C)[C@H]3CC[C@]12C,Potency,[1],inactive
same,Potency,[2],inactive
same,Potency,[3],inactive
C=CC(C)(O)CC/C=C(\C)COC1O[C@H](CO)[C@@H](O)[C@H](O)[C@H]1O (some centres not stated),Potency,[1],inactive
same,Potency,[2],inactive
same,Potency,[3],inactive
same,activity,[4],-76.9%
same,"activity change, negative = inhibition",[5],-6.43%
same,activity,[6],-3.25%
same,activity,[7],-3.19%
O=C(/C=C/c1ccc(O)cc1)OC[C@@]1(O)C=C[C@@H]2C(C(=O)O)=CO[C@@H](O[C@@H]3O[C@H](CO)[C@@H](O)[C@H](O)[C@H]3O)[C@@H]21,Potency,[1],inactive
same,Potency,[2],inactive
same,Potency,[3],inactive
same,activity,[4],-58.3%
same,"activity change, negative = inhibition",[5],0.0203% [at 29.8 µM]
same,activity,[6],-1.35%
same,activity,[7],0.204%
C=C1C[C@]23C[C@@]1(O)CC[C@H]2[C@@]12C=C[C@H](O)[C@@](C)(C(=O)O1)[C@H]2[C@@H]3C(=O)O,Potency,[1],inactive
same,Potency,[2],inactive
same,Potency,[3],inactive
same,outcome,[8],inactive
same,outcome,[9],inactive
CC1=CC(=O)C(=C(C)C)CC2C(C)(O)CCC12O (configuration not stated),Potency,[1],inactive
same,Potency,[2],inactive
same,Potency,[3],inactive
same,activity,[4],-81.2%
same,"activity change, negative = inhibition",[5],0.373%
same,activity,[6],2.29%
same,activity,[7],1.07%
CC1(C)C2CCC1(C)C(OC(=O)C(O)(CC(=O)O)CC(=O)O)C2 (configuration not stated),Potency,[1],inactive
same,Potency,[2],inactive
same,Potency,[3],inactive
same,activity,[4],-73.1%
same,"activity change, negative = inhibition",[5],0%
same,activity,[6],1.63%
same,activity,[7],2.73%
CC1OC(OC2C(OC(=O)[C@]34CCC(C)(C)C[C@H]3C3=CCC5[C@@]6(C)CC[C@H](OC7OC(C(=O)O)C(O)C(O)C7O)C(C)(C)C6CC[C@@]5(C)[C@]3(C)CC4O)OC(CO)C2O)C(O)C(O)C1OC1OCC(O)C(O)C1O (some centres not stated),Potency,[1],inactive
same,"activity change, negative = viability loss",[2],-7.94% [at 9.23 µM] (inactive)
same,"activity change, negative = cell killing",[3],-12.2% [at 9.23 µM] (inactive)
same,activity,[4],-87.7%
same,"activity change, negative = inhibition",[5],0% [at 19.1 µM]
same,activity,[6],-6.05%
same,activity,[7],-8.02%
COCc1c(O)c(C(=O)O)c(C)c2c1OC(=O)c1c(C)cc(O)c(CO)c1O2,Potency,[1],inactive
same,Potency,[2],inactive
same,Potency,[3],inactive
same,activity,[4],-62.5%
same,"activity change, negative = inhibition",[5],-4.52%
same,activity,[6],-3.54%
same,activity,[7],-4.35%
